# The campaign covered roughly 24,000 compounds. About 180 (0.75%) were called active. Shown is part of a subset that was picked to be rich in actives. A number with no mark means an inactive call. Rule as the data show it: active = inhibition above about 30%; inconclusive = no clear call, values can overlap the other calls; inactive = below that.
# Biological target: fMet-Leu-Phe receptor (Homo sapiens) (UniProt P21462)
# Experiment: small molecules displacing FPR fluorescent ligand – cell-based, FPRL1 counter-screen, flow cytometry, primary screen (AID 440);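 also: 0% = buffer wells and 100% = receptor blocker peptide wells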
# Details: FPR-expressing cells, fluorescent ligand binding, hits give high values, concentration not given here
# fMet-Leu-Phe receptor (Homo sapiens), sequence (P21462 whole entry, looked up): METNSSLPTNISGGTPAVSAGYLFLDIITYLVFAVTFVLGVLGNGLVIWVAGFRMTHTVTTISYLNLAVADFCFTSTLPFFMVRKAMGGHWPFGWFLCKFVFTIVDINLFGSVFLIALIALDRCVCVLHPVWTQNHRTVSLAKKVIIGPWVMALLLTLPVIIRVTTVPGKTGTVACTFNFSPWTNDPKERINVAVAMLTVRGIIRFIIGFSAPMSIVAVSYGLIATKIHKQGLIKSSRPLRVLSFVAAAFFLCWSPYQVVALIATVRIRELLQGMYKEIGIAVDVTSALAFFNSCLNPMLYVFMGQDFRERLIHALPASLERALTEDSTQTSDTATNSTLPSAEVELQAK
row,SMILES,inhibition [%]
1,O=C(Nc1cccnc1)c1noc2c1CCCCC2,-1.9
2,CCOC(=O)c1ccn(-c2nc(-c3ccco3)cc(C(F)(F)F)n2)n1,5.4
3,O=C(Nc1ccc(Cl)cn1)Nc1cccs1,-2.2
4,Cc1nc(C)c(C(=O)Nc2cccc(C)c2C)o1,3
5,COc1c(F)c(F)c(C(=O)O)c(Nc2ccccc2C)c1F,-4.8
6,O=C(Nc1ccccc1)N(Cc1cccnc1)Cc1ccco1,4.3
7,Cc1ccc2nc(NC(=O)C3CCN(S(=O)(=O)c4ccc5c(c4)oc(=O)n5C)CC3)sc2c1,-18.8
8,CCOC(=O)c1c(C)c(C(=O)NCCc2ccc(S(N)(=O)=O)cc2)c(C)n1CC,-11.9
9,Cn1cccc1Cc1nnc(SCC(=O)NCc2ccc3c(c2)OCO3)n1CCc1ccccc1,4.8
10,COc1ccc(CNC(=O)C2CCN(S(=O)(=O)N3CCOCC3)CC2)cc1,-0.9
11,COc1cc2c(cc1NC(=O)CN1CCN(S(=O)(=O)c3ccc(F)cc3)CC1)oc1ccccc12,2.8
12,COc1cc(C2C(C(=O)c3sc(C)nc3C)=C(O)C(=O)N2CCN(C)C)cc(OC)c1OC (stereo unspecified),3.4
13,O=C1CCC(Cc2ccccc2)N1 (stereo unspecified),1.5
14,CCOc1ccc(N(CC(=O)OC)S(=O)(=O)c2c(C)noc2C)cc1,-18.8
15,CCOc1cccc(-c2nnc3sc(COc4ccc(OC)cc4)nn23)c1,-4.8
16,CCOC(=O)Cn1c(N)c(C(=O)OC)sc1=S,1.5
17,CCOC(=O)CN1CC23C=CC(O2)C(C(=O)Nc2ccc(F)cc2)C3C1=O (stereo unspecified),-4.5
18,CCCCc1nc2c(=O)[nH]c3ccccc3c2o1,-2.1
19,Cc1nc2ccc(S(=O)(=O)NCC(=O)NCCN3CCCCC3C)cc2s1 (stereo unspecified),-4.2
20,CCOC(=O)c1oc2ccccc2c1NC(=O)c1cccs1,-2.1
21,CCC(C(=O)Nc1ncccn1)(C(F)(F)F)C(F)(F)F,-1.6

row,SMILES,inhibition [%]
1,CCOC(=O)C1(C(F)(F)F)N=C(N(C)C)OC(N(C)C)=N1,-1.4
2,CCCCCCn1c(CN2CCCCC2)nc2c1c(=O)n(C)c(=O)n2C,-5.5
3,CCOc1ccc(N(CC(=O)NCc2ccc(OC)cc2)S(=O)(=O)c2c(C)noc2C)cc1,-3.8
4,Cc1cc(N2C(=O)C(=O)/C(=C(/O)c3ccc(Cl)cc3)C2c2cccc(Br)c2)no1 (stereo unspecified),3.2
5,Cc1c2cnn(-c3ccccc3)c(=O)c2c(C)n1CCCC(=O)N1CCN(C)CC1,1.2
6,COc1ccc(C(=O)Nc2nncs2)c(OC)c1,5.3
7,Cc1ccnc(N2C(=O)c3ccccc3C2Nc2ccc3c(c2)OCCO3)c1 (stereo unspecified),-0.2
8,COc1ccccc1Cn1c(=S)[nH]c2cc(C(=O)N3CCN(C)CC3)ccc2c1=O,-4
9,COc1cccc(N2C(=O)CC(N3CCN(S(=O)(=O)c4ccccc4)CC3)C2=O)c1 (stereo unspecified),-0.8
10,CCOc1ccc2c(=O)c(-c3ccc4c(c3)OCCCO4)c(C)oc2c1,-4.1
11,CC1Cc2cc(/C(O)=C3\C(=O)C(=O)N(CCN4CCOCC4)C3c3ccccc3F)ccc2O1 (stereo unspecified),18.6
12,Cc1cc(C)c(C#N)c(SCc2[nH]nc3c2C(c2ccccc2)C(C#N)=C(N)O3)n1 (stereo unspecified),-6.4
13,Cc1ccc(NC(=O)CN(C)S(=O)(=O)c2cnc[nH]2)cc1C,-11.5
14,COc1ccc(C(=O)NC(=O)CSc2nnc(-c3ccco3)n2-c2ccccc2)cc1,-1.4
15,CCCn1nnc2sc3c(c2c1=O)CCC(C)C3 (stereo unspecified),0.2
16,CCCC(NC(=O)c1ccccc1)c1nc2ccccc2n1Cc1ccc(C(=O)OC)o1 (stereo unspecified),24.2
17,O=C(Nc1c2c(nn1-c1ccc(F)cc1)CS(=O)C2)C12CC3CC(CC(C3)C1)C2 (stereo unspecified),-5.4
18,Cc1ccc(NC(=O)c2nc[nH]c2C(=O)N2CCCCC2)c(C(=O)c2ccccc2)c1,-3.6
19,CN(C)CCCNC(=O)c1ccc2[nH]c3ccccc3c2c1,3.7
20,C=CCn1c(SCC(=O)NC23CC4CC(CC(C4)C2)C3)nc(O)cc1=O,3.3
21,Cc1cc(Nc2ccc(Br)cc2F)n2ncnc2n1,-4.7

row,SMILES,inhibition [%]
1,Cn1cccc1C1(C(F)(F)F)NCCNC1=O (stereo unspecified),1.7
2,CSc1ccc(NC(=O)N2CC(C)OC(C)C2)cc1 (stereo unspecified),-6.4
3,Cc1cc(=O)oc(C)c1C(=O)NCc1ccc(F)cc1,-12.6
4,CC(=O)C1=C(O)C(=O)N(c2ccc(S(N)(=O)=O)cc2)C1c1ccccc1F (stereo unspecified),-10.4
5,O=C(C1CCN(S(=O)(=O)c2cccs2)CC1)N1CCCCCC1,2.5
6,CCC(=O)N1CCN=C1SCc1ccc(F)cc1,0
7,O=C(Cn1c(=O)n(Cc2ccco2)c(=O)c2ccccc21)NCC1CCCO1 (stereo unspecified),5.8
8,Cc1noc(C)c1S(=O)(=O)N(CC(=O)Nc1ccc2c(c1)OCCO2)c1ccc(C(C)C)cc1,0.9
9,O=C(CCSCCc1ccccn1)Nc1nccs1,2.6
10,N#CCCN1CCN(S(=O)(=O)c2ccc(S(=O)(=O)NC3CC3)cc2)CC1,-1.2
11,CCN(Cc1ccccc1)C(=O)CSc1nc(C)cc2c1C(=O)OC2,2
12,O=C1c2ccncc2C(=O)N1C1CCCCC1,0.9
13,CCn1ncc(C2=NOC(C(=O)Nc3ccccc3C(=O)OC)C2)c1C (stereo unspecified),5.9
14,C=CCN(CC=C)C(=O)CN1C(=O)c2ccccc2C1=O,13.3
15,COc1cc(C2C(C#N)=C(C)NC3=C2C(=O)CC(C)(C)C3)ccc1O (stereo unspecified),4.9
16,O=C(OCc1ccccc1F)c1ccc2c(c1)OCCO2,3.6
17,CCOc1ccc(OCC)c(NC(=O)CN(C)S(=O)(=O)c2cccc3nsnc23)c1,-0.8
18,O=C(COC(=O)c1ccccc1C(=O)c1ccccc1)c1ccco1,-1
19,O=C1C(=O)N(CCN2CCOCC2)C(c2ccccn2)/C1=C(/O)c1ccc(Cl)cc1 (stereo unspecified),13.6

# Reference: PubChem BioAssay AID440 (NMMLSC, 2006)
